This is part of a sample that, as a whole, favours compounds with a hit. Of some 83,000 tested, about 20% had one in any assay.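 Assay: single dose, 48 h. Readout: percent growth (0 = no net growth; negative = cell death). Active: <10.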 Calls of active or inactive are those of the source.
What was measured:
Experiment in all cases: NCI-60 one-dose screen, 48 h (100 = growth as untreated, 0 = no growth, -100 = all killed)
HT29 colon = details: 10 µM unless noted
SNB-75 CNS = details: 10 µM unless noted
SNB-19 CNS = details: 10 µM unless noted
U251 CNS = details: 10 µM unless noted
PC-3 prostate = details: 10 µM unless noted
SK-MEL-5 melanoma = details: 10 µM unless noted
UACC-62 melanoma = details: 10 µM unless noted
LOX IMVI melanoma = details: 10 µM unless noted
SK-MEL-28 melanoma = details: 10 µM
SK-MEL-2 melanoma = details: 10 µM unless noted
EKVX NSCLC = details: 10 µM unless noted
SN12C renal = details: 10 µM unless noted
UO-31 renal = details: 10 µM unless noted
TK-10 renal = details: 10 µM unless noted
ACHN renal = details: 10 µM unless noted
CAKI-1 renal = details: 10 µM unless noted
A498 renal = details: 10 µM unless noted
CCRF-CEM leukemia = details: 10 µM unless noted
MOLT-4 leukemia = details: 10 µM unless noted
SR leukemia = details: 10 µM unless noted

Measured: growth

CCOC(=O)c1c(C=O)nc2ccccc2c1/C=C/c1ccc(Cl)cc1
inactive: HT29 colon 112% | SNB-75 CNS 79.7% | SNB-19 CNS 92.8% | U251 CNS 92.6% | PC-3 prostate 91.4% | SK-MEL-5 melanoma 83.1% | UACC-62 melanoma 102% | LOX IMVI melanoma 96.9% | SK-MEL-28 melanoma 103% | SK-MEL-2 melanoma 105% | EKVX NSCLC 81.6% | SN12C renal 96.7% | UO-31 renal 72.7% | TK-10 renal 122% | ACHN renal 89.1% | CAKI-1 renal 89.6% | A498 renal 103% | CCRF-CEM leukemia 76.6% | MOLT-4 leukemia 78.9%

CN1CCN(Cc2ccc(C(=O)Nc3cncc(C#Cc4cnc(N)c5ccccc45)c3)cc2C(F)(F)F)CC1
active: HT29 colon -53.2% | SNB-75 CNS -96.4% | SNB-19 CNS -47.5% | U251 CNS -70.5% | PC-3 prostate -18.8% | SK-MEL-5 melanoma -94.6% | LOX IMVI melanoma -92.4% | SK-MEL-28 melanoma -85.5% | SK-MEL-2 melanoma -53.9% | EKVX NSCLC -8.85% | SN12C renal -81.7% | UO-31 renal -90.7% | TK-10 renal -70.1% | ACHN renal -76.1% | CAKI-1 renal -91.4% | A498 renal -62.9% | CCRF-CEM leukemia 0.702% | MOLT-4 leukemia -30%
inactive: UACC-62 melanoma 42.7%

COc1ccc(C2Nc3nc(OC)n(C)c(=O)c3N=C3c4ccccc4C(=O)C32)cc1 (stereo not given)
inactive: HT29 colon 113% | SNB-75 CNS 77.4% | SNB-19 CNS 91.8% | U251 CNS 90.8% | PC-3 prostate 87.8% | SK-MEL-5 melanoma 95% | UACC-62 melanoma 93.1% | LOX IMVI melanoma 87.7% | SK-MEL-28 melanoma 106% | SK-MEL-2 melanoma 89.7% | EKVX NSCLC 81.9% | SN12C renal 86.6% | UO-31 renal 94.2% | TK-10 renal 124% | ACHN renal 85.3% | CAKI-1 renal 54.4% | A498 renal 105% | CCRF-CEM leukemia 87.9% | MOLT-4 leukemia 77.3%

CN1CCN(Cc2ccc(NC(=O)c3cncc(C#Cc4nc(N)nc5[nH]ncc45)c3)cc2C(F)(F)F)CC1
active: CCRF-CEM leukemia 5.35% | MOLT-4 leukemia 8.02%
inactive: HT29 colon 55.3% | SNB-75 CNS 85% | SNB-19 CNS 108% | U251 CNS 107% | PC-3 prostate 108% | SK-MEL-5 melanoma 90.2% | UACC-62 melanoma 89.3% | LOX IMVI melanoma 88.1% | SK-MEL-28 melanoma 94.3% | SK-MEL-2 melanoma 92.4% | EKVX NSCLC 109% | SN12C renal 89.7% | UO-31 renal 122% | TK-10 renal 126% | ACHN renal 99.8% | CAKI-1 renal 66.5% | A498 renal 102%

COc1cc(/C=C/C(=O)c2c(C)nc3ccccc3c2/C=C/c2ccccc2)cc(OC)c1OC
active: HT29 colon -1.3% | SNB-19 CNS 1.12% | U251 CNS -14.1% | SK-MEL-5 melanoma 8.08% | LOX IMVI melanoma -86.7% | SK-MEL-28 melanoma 1.27% | SK-MEL-2 melanoma -6.78% | ACHN renal -27.4% | CCRF-CEM leukemia 4.76% | MOLT-4 leukemia -0.744%
inactive: SNB-75 CNS 14.2% | PC-3 prostate 20.5% | UACC-62 melanoma 10.5% | EKVX NSCLC 26.9% | SN12C renal 11.1% | UO-31 renal 27.4% | TK-10 renal 10.1% | CAKI-1 renal 30.8% | A498 renal 40.6%

O=C(Nc1ccc(N2CCNCC2)cn1)c1[nH]ncc1Nc1ncnc2sc3c(c12)CCC3
inactive: SNB-75 CNS 85.7% | SNB-19 CNS 10.7% | SK-MEL-5 melanoma 59.7% | UACC-62 melanoma 38.9% | SK-MEL-2 melanoma 89.7% | EKVX NSCLC 83.8% | SN12C renal 53.6% | UO-31 renal 72.6% | TK-10 renal 95.2% | CAKI-1 renal 54.3% | A498 renal 70.2% | MOLT-4 leukemia 14.3%
active: HT29 colon -42.3% | U251 CNS -71.9% | PC-3 prostate -30.6% | LOX IMVI melanoma -79.6% | SK-MEL-28 melanoma -40.3% | ACHN renal -76.5% | CCRF-CEM leukemia -7.26% | SR leukemia 0.52%

O=C(/C=C/c1ccccc1)c1ccc(Nc2nc(NCCO)nc(Nc3ccc(Cl)cc3)n2)cc1
inactive: HT29 colon 30.2% | SNB-75 CNS 69.2% | SNB-19 CNS 79.6% | U251 CNS 23% | PC-3 prostate 77.8% | SK-MEL-5 melanoma 80.2% | UACC-62 melanoma 78.7% | LOX IMVI melanoma 30.6% | SK-MEL-28 melanoma 88.2% | SK-MEL-2 melanoma 95.4% | EKVX NSCLC 74.2% | SN12C renal 94.1% | UO-31 renal 66.7% | TK-10 renal 98.5% | ACHN renal 74.1% | CAKI-1 renal 79.2% | A498 renal 88.9% | CCRF-CEM leukemia 60.6% | MOLT-4 leukemia 74.3% | SR leukemia 23.1%

CCN1C(=O)N(CC)C2C1NC(=S)N2/N=C/C=C/c1ccccc1OC (stereo not given)
active: HT29 colon 2.77% | SK-MEL-5 melanoma -40.7% | A498 renal -4.32%
inactive: SNB-75 CNS 44.8% | SNB-19 CNS 26.5% | U251 CNS 20.8% | PC-3 prostate 25.2% | UACC-62 melanoma 25.8% | LOX IMVI melanoma 21.1% | SK-MEL-28 melanoma 56.7% | SK-MEL-2 melanoma 32.6% | EKVX NSCLC 30.9% | SN12C renal 26% | UO-31 renal 46.3% | TK-10 renal 55.2% | ACHN renal 22.9% | CAKI-1 renal 28.4% | CCRF-CEM leukemia 13.8% | MOLT-4 leukemia 15.7% | SR leukemia 12%

COc1cc2nc(NC3CCCC3)nc(NC3CCN(C(C)C)CC3)c2cc1OC
active: SR leukemia -1.77%
inactive: HT29 colon 17.3% | SNB-75 CNS 61.2% | SNB-19 CNS 88% | U251 CNS 45% | PC-3 prostate 71.1% | SK-MEL-5 melanoma 67.6% | UACC-62 melanoma 94.6% | LOX IMVI melanoma 84.4% | SK-MEL-28 melanoma 87.1% | SK-MEL-2 melanoma 101% | EKVX NSCLC 81.6% | SN12C renal 97.3% | UO-31 renal 79.5% | TK-10 renal 71.7% | ACHN renal 86.9% | CAKI-1 renal 98.2% | A498 renal 97.4% | CCRF-CEM leukemia 66.4% | MOLT-4 leukemia 54.1%

CC(=O)c1ccc(Nc2nc(NCCO)nc(Nc3ccc(Cl)cc3)n2)cc1
inactive: HT29 colon 96.8% | SNB-75 CNS 77.5% | SNB-19 CNS 92.4% | U251 CNS 99.7% | PC-3 prostate 90.5% | SK-MEL-5 melanoma 74.9% | UACC-62 melanoma 78% | LOX IMVI melanoma 87.9% | SK-MEL-28 melanoma 95.2% | SK-MEL-2 melanoma 95.2% | EKVX NSCLC 80.2% | SN12C renal 95.8% | UO-31 renal 81.3% | TK-10 renal 108% | ACHN renal 87.8% | CAKI-1 renal 92.1% | A498 renal 72.9% | CCRF-CEM leukemia 89.4% | MOLT-4 leukemia 83.9% | SR leukemia 64.7%

CSc1nc2c(c(=O)n1C)N=C1c3ccccc3C(=O)C1C(c1ccccc1)N2 (stereo not given)
inactive: HT29 colon 52.2% | SNB-75 CNS 50% | SNB-19 CNS 82.4% | U251 CNS 74.5% | PC-3 prostate 64.9% | SK-MEL-5 melanoma 69.2% | UACC-62 melanoma 107% | LOX IMVI melanoma 74.5% | SK-MEL-28 melanoma 72.5% | SK-MEL-2 melanoma 66.2% | EKVX NSCLC 75.4% | SN12C renal 138% | UO-31 renal 71.1% | TK-10 renal 101% | ACHN renal 75.5% | CAKI-1 renal 53.4% | A498 renal 99.9% | CCRF-CEM leukemia 82.6% | MOLT-4 leukemia 84% | SR leukemia 27.1%

COc1cccc2cc(N(C)c3nc(C)nc4ccsc34)ccc12
inactive: SNB-75 CNS 36% | SNB-19 CNS 24.1% | U251 CNS 11.7% | PC-3 prostate 12.7% | UACC-62 melanoma 43.4% | LOX IMVI melanoma 16.3% | SK-MEL-28 melanoma 58.9% | SK-MEL-2 melanoma 13.1% | EKVX NSCLC 60.2% | SN12C renal 25.7% | UO-31 renal 30.5% | TK-10 renal 41.8% | ACHN renal 18.9% | CAKI-1 renal 21.5%
active: HT29 colon -10.3% | SK-MEL-5 melanoma -63% | A498 renal -9.74% | CCRF-CEM leukemia 4.65% | MOLT-4 leukemia 3.39% | SR leukemia 2.36%

C=C1C(=O)O[C@H]2[C@H]1CC/C(COC(=O)/C=C\C(=O)O)=C\CC[C@@]1(C)O[C@@H]21
inactive: HT29 colon 108% | SNB-75 CNS 79.4% | SNB-19 CNS 98.8% | U251 CNS 108% | PC-3 prostate 102% | SK-MEL-5 melanoma 102% | UACC-62 melanoma 98% | LOX IMVI melanoma 99.4% | SK-MEL-28 melanoma 98.8% | SK-MEL-2 melanoma 112% | EKVX NSCLC 102% | SN12C renal 99.1% | UO-31 renal 85.2% | TK-10 renal 106% | ACHN renal 98% | CAKI-1 renal 100% | A498 renal 93.5% | CCRF-CEM leukemia 107% | MOLT-4 leukemia 110% | SR leukemia 114%

Cc1ccc(N=NC2C(=O)N(c3ccc(Cl)cc3)N(c3ccc(Cl)cc3)C2=O)cc1
inactive: HT29 colon 104% | SNB-75 CNS 84.1% | SNB-19 CNS 91.1% | U251 CNS 99% | PC-3 prostate 93.4% | SK-MEL-5 melanoma 91.6% | UACC-62 melanoma 92.4% | LOX IMVI melanoma 96.6% | SK-MEL-28 melanoma 99.1% | SK-MEL-2 melanoma 105% | EKVX NSCLC 94.1% | SN12C renal 96.4% | UO-31 renal 73.1% | TK-10 renal 132% | ACHN renal 95% | CAKI-1 renal 92.4% | A498 renal 88.6% | CCRF-CEM leukemia 96.3% | MOLT-4 leukemia 100% | SR leukemia 120%

O=C(/C=C/c1ccc(C(F)(F)F)cc1)c1ccc(Nc2nc(NCCO)nc(Nc3ccc(Cl)cc3)n2)cc1
inactive: SNB-75 CNS 37.4% | SNB-19 CNS 76% | PC-3 prostate 32.9% | SK-MEL-5 melanoma 84.7% | UACC-62 melanoma 62.4% | SK-MEL-28 melanoma 73% | SK-MEL-2 melanoma 99.9% | EKVX NSCLC 59.1% | SN12C renal 79.1% | UO-31 renal 59.9% | TK-10 renal 86.6% | ACHN renal 52.2% | CAKI-1 renal 68.2% | A498 renal 78.5% | CCRF-CEM leukemia 18.2% | MOLT-4 leukemia 20.7% | SR leukemia 21.2%
active: HT29 colon 5.76% | U251 CNS -41.8% | LOX IMVI melanoma 0.53%

Cc1ccc2cccc(Oc3ccc(Nc4ncnc5onc(-c6ccccc6)c45)cc3)c2n1
inactive: HT29 colon 57.2% | SNB-75 CNS 78.1% | SNB-19 CNS 92.3% | U251 CNS 70% | PC-3 prostate 58.5% | SK-MEL-5 melanoma 46.3% | UACC-62 melanoma 63.8% | LOX IMVI melanoma 56.5% | SK-MEL-28 melanoma 80.1% | SK-MEL-2 melanoma 94% | EKVX NSCLC 85.5% | SN12C renal 83.9% | UO-31 renal 55.6% | TK-10 renal 86.6% | ACHN renal 80.1% | CAKI-1 renal 89.2% | A498 renal 13% | CCRF-CEM leukemia 80.7% | MOLT-4 leukemia 72.2% | SR leukemia 67%

Reference: PubChem BioAssay (NCI)
